This passage reports Potency results from PubChem BioAssay (NCATS).

Experiment [1] can be described thus: qHTS of pediatric cancer cell lines to identify multiple opportunities for drug repurposing: Primary screen for Saos-2 cells (AID 1347097). Also: nearly all actives have a fitted effect of over 40% in size. Also: potency is read from the fitted curve at half-maximal effect. In outline: (§1)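 Primary screen of approved and investigational compounds on cells in growth media at 37 degrees C, 5% CO2. MIPE set at 11-point and NPC set at 8-point dilutions; viability scored by ATP-based luminescence at 48 hours.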
A general note: qHTS replaces the single test concentration by a dilution series.

Experiment [2] can be described thus: qHTS of pediatric cancer cell lines to identify multiple opportunities for drug repurposing: Primary screen for NB1643 cells (AID 1347099). Also: nearly all actives have a fitted effect of over 50% in size. Also: potency is read from the fitted curve at half-maximal effect. In outline:
as §1

A short description of experiment [3]: qHTS of pediatric cancer cell lines to identify multiple opportunities for drug repurposing: Primary screen for LAN-5 cells (AID 1347100). Also: potency is read from the fitted curve at half-maximal effect. The method, boiled down:
(§2)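 Cells (500-1,000/well) rested 5 h, then received compounds for 48 h; metabolically active cells were measured by CellTiter-Glo luminescence. Final concentrations spanned up to 46 µM (MIPE, 11-point) or 0.59 nM-46 µM (NPC, 8-point) in primary screens, 11-point in follow-ups.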

The nature of experiment [4]: qHTS of pediatric cancer cell lines to identify multiple opportunities for drug repurposing: Primary screen for BT-12 cells (AID 1347101). Also: nearly all actives have a fitted effect of over 25% in size. Also: potency is read from the fitted curve at half-maximal effect. The method, boiled down:
as §2

A short description of experiment [5]: qHTS of pediatric cancer cell lines to identify multiple opportunities for drug repurposing: Primary screen for Rh18 cells (AID 1347102). Also: nearly all actives have a fitted effect of over 65% in size. Also: potency is read from the fitted curve at half-maximal effect. The method, boiled down: as §2
Experiment [6] is described as follows: qHTS of pediatric cancer cell lines to identify multiple opportunities for drug repurposing: Primary screen for OHS-50 cells (AID 1347103). Also: nearly all actives have a fitted effect of over 40% in size. Also: potency is read from the fitted curve at half-maximal effect. The method, boiled down:
as §2

A short description of experiment [7]: qHTS of pediatric cancer cell lines to identify multiple opportunities for drug repurposing: Primary screen for RD cells (AID 1347104). Also: nearly all actives have a fitted effect of over 55% in size. Also: potency is read from the fitted curve at half-maximal effect. In outline: as §1
A short description of experiment [8]: qHTS of pediatric cancer cell lines to identify multiple opportunities for drug repurposing: Primary screen for control Hh wild type fibroblast cells (AID 1347106).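 Also: series mostly up to about 46 µM; a drop in luminescence marks cytotoxicity and a rise apparent proliferation; nearly all actives have a fitted effect of over 55% in size.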 In outline: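 Cells (500-1,000/well) in growth media were settled 5 h at 37 degrees C, then given compounds for 48 h. Viability was read as CellTiter-Glo luminescence. Primary runs used MIPE at 11 points (0.78 nM-46 µM) and NPC at 8 points (0.59 nM-46 µM); follow-ups used 11 points.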

Experiment [9] in a line: qHTS of pediatric cancer cell lines to identify multiple opportunities for drug repurposing: Primary screen for MG 63 (6-TG R) cells (AID 1347105). Also: nearly all actives have a fitted effect of over 50% in size. Also: potency is read from the fitted curve at half-maximal effect. In outline:
as §1

Results filed as inconclusive are left out. Active and inactive are the calls of the source. Calls follow the shape of the dose curve; as a rule, active = well fitted curve in the direction sought with a large enough effect; inconclusive = small, poorly fitted or top-dose-only effect, or another doubt; inactive = no such curve, though single readings can be large; an effect the other way counts as inactive or inconclusive.

As for `CCN1CCC(n2cc(CNc3cc(Cl)c4ncc(C#N)c(Nc5ccc(F)c(Cl)c5)c4c3)nn2)CC1`, the Potency in experiment [1] was 14.8 µM (active); in [2] it was 18.7 µM (active); in experiment [3] it was 14.8 µM (active); in experiment [4] it was 24.3 µM (active); in experiment [5], 20.9 µM (active); in [6], 17.2 µM (active). The Potency in experiment [7] is 18.7 µM (active). Besides, the Potency result in [8] is “inactive”.

`CC(C)Oc1cc(Nc2nc(N[C@@H](C)c3ccc(F)cn3)ncc2Cl)[nH]n1`: the Potency in experiment [1] was 5.26 µM (active); in experiment [2], 1.48 µM (active); in experiment [3] it was 2.35 µM (active); in experiment [5], 5.26 µM (active); in [6] it was 21.7 µM (active); in experiment [7] it was 13.2 µM (active). Moreover, the Potency in [9] was 5.9 µM (active). The Potency entry in experiment [8] is “inactive”.

As to `CC(C)c1c(C(=O)Nc2ccccc2)c(-c2ccccc2)c(-c2ccc(F)cc2)n1CC[C@H](O)C[C@@H](O)CC(=O)O`, the Potency in experiment [1] was 6.62 µM (active); in experiment [2], 20.9 µM (active); in experiment [4], 5.44 µM (active); in experiment [5], 20.9 µM (active); in experiment [6], 19.3 µM (active); in experiment [9], 14.8 µM (active). The Potency entry in [3] and in experiment [8] was “inactive” in each case.

Regarding `Cc1ccc(C(=O)N(CCCN)[C@@H](c2oc3cc(Cl)ccc3c(=O)c2Cc2ccccc2)C(C)C)cc1`, the Potency in experiment [1], in experiment [3], in experiment [4] and in experiment [6] was 0.001 µM (active) throughout. Also, the Potency result in experiment [2] and in experiment [9] was “inactive” each time.

Regarding `Cc1ccccc1C(C(=O)NC1CCCCC1)N(C(=O)CNc1ccc(C#N)cc1)c1cccc(F)c1` (configuration not stated), the Potency in experiment [1] is 18.7 µM (active). Further, the Potency result in experiment [2], in [3], in [4], in experiment [7], in experiment [9] and in experiment [8] was “inactive” throughout.

Turning to `C[C@H]1[C@H](O)O[C@@H]2O[C@@]3(C)CC[C@@H]4[C@H](C)CC[C@@H]1[C@@]24OO3`, the Potency was 2.96 µM (active) in experiment [1]; 5.9 µM (active) in experiment [2]; 6.62 µM (active) in experiment [3]; 1.53 µM (active) in experiment [4]; 1.87 µM (active) in [7]; 23.5 µM (active) in [9]. Moreover, the Potency result in [8] is “inactive”.

Consider `O=C1C(CCC(O)c2ccc(F)cc2)C(c2ccc(O)cc2)N1c1ccc(F)cc1` (configuration not stated), for which the Potency entry in experiment [1], in experiment [2], in experiment [3], in [4], in experiment [5] and in experiment [7] was “inactive” each time. Besides, the Potency entry in [9] and in [8] was “inactive” throughout.

In the case of `N#CC(c1ccc(Cl)cc1)c1c(Cl)cc(-n2ncc(=O)[nH]c2=O)cc1Cl` (configuration not stated), the Potency in experiment [1] is 9.35 µM (active); in [2] it was 18.7 µM (active); in [3] it was 7.43 µM (active); in experiment [4] it was 21.7 µM (active); in experiment [9], 14.8 µM (active). Further, in [8], the Potency result was “inactive”.

Consider `C[C@@H]1CC=CC=CC=CC=C[C@@H](O[C@@H]2O[C@H](C)[C@@H](O)[C@H](N)[C@H]2O)C[C@@H]2O[C@](O)(C[C@@H](O)C[C@@H]3O[C@@H]3C=CC(=O)O1)C[C@H](O)[C@@H]2C(=O)O`, for which the Potency entry in experiment [1], in [2], in experiment [3] and in [8] was “inactive” throughout. The values for the Potency in [4] and in experiment [6] were 15.3 µM (active) and 9.68 µM (active), respectively.

In the case of `NS(=O)(=O)c1ccc(Nc2nc(OCC3CCCCC3)c3[nH]cnc3n2)cc1`, the values for the Potency in experiment [1], in experiment [2] and in experiment [3] were 16.6 µM (active), 18.7 µM (active) and 16.6 µM (active), respectively. Besides, the Potency entry in experiment [4], in experiment [5], in [9] and in experiment [8] was “inactive” throughout.

In the case of `COc1c(C)cnc(Cn2cnc3c(Cl)nc(N)nc32)c1C`, in experiment [1], the Potency result was “inactive”. Further, the Potency in experiment [2] was 0.264 µM (active); in [3] it was 0.166 µM (active); in [5] it was 0.332 µM (active); in experiment [6], 0.432 µM (active).

As to `COc1ccc(-c2cc(=O)c3c(O)cc(O[C@@H]4O[C@H](CO[C@@H]5O[C@@H](C)[C@H](O)[C@@H](O)[C@@H]5O)[C@@H](O)[C@H](O)[C@@H]4O)cc3o2)cc1O`, the Potency result in experiment [1], in experiment [3], in experiment [4], in experiment [5], in [6] and in experiment [9] was “inactive” in each case. Also, in [8], the Potency entry is “inactive”. The Potency in experiment [2] was 16.6 µM (active).

With `c1cc(OCCN2CCCCC2)cc(-c2n[nH]c3ccc(-c4ncn[nH]4)cc23)c1`, the Potency entry in [1], in experiment [5], in experiment [7], in experiment [9] and in [8] was “inactive” in each case. The Potency in [2] is 5.9 µM (active); in experiment [3], 14.8 µM (active); in experiment [6] it was 6.85 µM (active).

As for `C[C@@H]1[C@H](O)[C@@H](C)C=CC=CC=CC=CC=CC=CC=C[C@H](O[C@@H]2O[C@H](C)[C@H](O)[C@H](N)[C@@H]2O)C[C@@H]2O[C@](O)(C[C@@H](O)C[C@@H](O)[C@H](O)CC[C@@H](O)C[C@@H](O)CC(=O)O[C@H]1C)C[C@H](O)[C@@H]2C(=O)O`, the Potency entry in [1], in experiment [4], in experiment [5], in experiment [6], in experiment [9] and in [8] was “inactive” in each case. Moreover, the Potency in experiment [2] is 0.166 µM (active); in experiment [7], 0.743 µM (active).

As to `CCN(CCO)CCCOc1ccc2c(Nc3cc(CC(=O)Nc4cccc(F)c4)[nH]n3)ncnc2c1`, the Potency result in experiment [1], in experiment [4], in experiment [5], in experiment [7] and in experiment [9] was “inactive” throughout. The Potency in experiment [3] was 0.0372 µM (active).

For `CC[C@H](NC(=O)[C@H](C)NC)C(=O)N1C[C@@H](O)C[C@H]1Cc1c(-c2[nH]c3cc(F)ccc3c2C[C@H]2C[C@H](O)CN2C(=O)[C@H](CC)NC(=O)[C@H](C)NC)[nH]c2cc(F)ccc12`, the figures for the Potency in [1], in experiment [3] and in experiment [4] were 0.372 µM (active), 0.372 µM (active) and 0.273 µM (active), respectively. For the same compound, the Potency entry in experiment [5] is “inactive”.

Consider `CC(C)C[C@H](NC(=O)c1cc2ccccc2s1)C(=O)N1CCN(C(=O)[C@H](CO)NS(=O)(=O)c2ccc(Cl)cc2Cl)CC1`, for which the Potency in experiment [1] is 14.8 µM (active); in experiment [2], 23.5 µM (active); in [4] it was 0.001 µM (active); in experiment [6], 21.7 µM (active); in experiment [7], 29.6 µM (active). The Potency result in experiment [8] was “inactive”.

`O=C(Nc1ccccc1)Nc1ccc(-c2ccc(C(=O)[C@H]3CCC[C@H]3C(=O)O)cc2)cc1`: the Potency entry in experiment [1], in [2], in experiment [3], in [5] and in experiment [8] was “inactive” each time.

As to `C[C@@H]1[C@H](C)CC[C@]2(C(=O)O)CC[C@]3(C)C(=CC[C@@H]4[C@@]5(C)CC[C@H](O)C(C)(C)[C@H]5CC[C@]43C)[C@@H]12`, the Potency was 9.59 µM (active) in experiment [1] and 0.303 µM (active) in [3]. Further, the Potency result in experiment [4], in experiment [5], in [7], in [9] and in experiment [8] was “inactive” in each case.

As to `CCC(=O)OCC(=O)[C@@]1(OC(=O)CC)[C@@H](C)C[C@@H]2[C@H]3CCC4=CC(=O)C=C[C@]4(C)[C@@]3(F)[C@@H](O)C[C@@]21C`, the Potency in experiment [1] was 0.187 µM (active); in experiment [2], 2.35 µM (active); in experiment [4], 6.11 µM (active); in experiment [6] it was 10.9 µM (active); in [7], 6.62 µM (active). In addition, the Potency entry in experiment [5] and in [8] was “inactive” throughout.

Turning to `COc1cc([C@@H]2c3cc4c(cc3[C@@H](O[C@@H]3O[C@@H]5CO[C@@H](C)O[C@@H]5[C@H](O)[C@@H]3O)[C@H]3COC(=O)[C@H]23)OCO4)cc(OC)c1O`, the Potency was 3.32 µM (active) in [1], 0.662 µM (active) in experiment [2], 0.235 µM (active) in experiment [3] and 2.73 µM (active) in experiment [6]. Besides, the Potency entry in experiment [8] is “inactive”.

For the compound `CCCCCCCCCCCCCCCC(=O)O[C@H]1[C@@H](O)[C@@H](O)[C@@H]([C@H](NC(=O)[C@@H]2C[C@@H](CCC)CN2C)[C@H](C)Cl)O[C@@H]1SC`, the Potency result in experiment [1], in experiment [3], in experiment [4], in experiment [5], in experiment [6] and in experiment [9] was “inactive” in each case. Moreover, the Potency result in [8] was “inactive”.

`Oc1ccc(C=Cc2cc(O)cc(O)c2)cc1`: the figures for the Potency in [1] and in experiment [2] were 29.6 µM (active) and 20.9 µM (active), respectively. The Potency entry in experiment [5], in experiment [9] and in [8] was “inactive” in each case.
